Screening results from PubChem BioAssay.
Hits are enriched below; roughly 2% of the tested compounds scored in any of these assays.
CF NFkB inh = inhibitors of cystic fibrosis induced NF-kB | inhibition, % at 5 µM | KKLEB NF-kB-GFP reporter, PAF-induced, GFP fluorescence overnight | hit rate 0.86% among 360,000 | AID 588850;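 active = at least 50% inhibition at 5 µM, scaled per plate between neutral and stimulator controls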;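 note: PAF is a Pseudomonas aeruginosa culture filtrate used as stimulus; plate controls were PAF-stimulated DMSO wells for no effect and unstimulated DMSO wells for full effect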
EWS-Fli block = EWS/Fli transcriptional activity inhibition; A673 NR0B1-luciferase reporter, viability-normalised; inhibition, % at 12.6 µM; hit rate 0.67% among 350,000;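 active = mean inhibition of at least 50% after viability correction, with every replicate also passing that limit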;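 note: firefly luciferase signal divided by Alamar Blue viability fluorescence both relative to DMSO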
PAX8 reporter = lowers PAX8-driven luciferase in RMG-I cells. RMG-I TPO-luciferase reporter, SteadyGlo, 24 h. inhibition, % at 12.6 µM. hit rate 1.2% among 360,000;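 active = mean replicate inhibition at least 60% with every replicate also reaching 60%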;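 note: luciferase light reporting Pax8 driven TPO promoter activity; plate controls were median of neutral control wells for no effect and mitoxantrone controls for full effect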
LGR2 antag = Drosophila LGR2 receptor signaling inhibition; HEK293 LGR2, CRE-luciferase, bursicon-stimulated, 4 h; inhibition, % at 9.99 µM; hit rate 0.35% among 380,000;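 active = drop in luminescence signal, shown as inhibition above about 50% in the replicate tests, limit read from the data, passing the limit was not always enough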;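 note: agonist challenge used bursicon conditioned medium at about half maximal strength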
KKLEB cytotox = counter-screen for CF NF-kB inhibitors: cytotoxicity | hit rate 0.36% among 360,000 | activity change (cytotoxicity), % at 5 µM | KKLEB CF airway cells viability, ATPlite luminescence, overnight; active compounds read low; cells stimulated with P. aeruginosa culture filtrate | AID 602141;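 active = corrected activity change at or below -50% at 5 µM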
Shn3 3UTR inh = Schnurri-3 reporter inhibition in Clone20 osteoblasts; AID 588674; Clone20 osteoblast Shn3 3'UTR firefly luciferase, 24 h; inhibition, % at 12.5 µM; hit rate 0.52% among 360,000;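 active = mean inhibition of at least 75% with every replicate also reaching 75%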;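 note: 0% = median of neutral control wells and 100% = pilot-screen positive control compound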
An asterisk follows results filed as active; · = no result shown; ! = repeats disagree.

SMILES	CF NFkB inh	EWS-Fli block	PAX8 reporter	LGR2 antag	KKLEB cytotox	Shn3 3UTR inh
CC(=O)CCSc1ncnc2sc(-c3ccccc3)cc12	21	-17	-49	-82	-8	-114
Cc1ccc(-n2nc3ccc(NC(=O)/C=C/c4ccco4)cc3n2)cc1	-31	-12	68*	·	11	6
C[C@@H]1CN([C@H](C)CO)C(=O)c2cc(NS(=O)(=O)c3cccs3)ccc2O[C@@H]1CN(C)Cc1ccc(-c2ccccc2)cc1	·	34	21	14	·	·
O=C(CC1SC(=Nc2cccc3ccccc23)N(Cc2ccccn2)C1=O)Nc1ccccc1Br (stereo unspecified)	12	5	96*	0	-15	-2
Cc1ccc2ccc(C(Nc3ccccn3)c3ccccc3)c(O)c2n1 (stereo unspecified)	1	20	45	10	7	7
O=C1/C(=C\c2ccccc2)CCC/C1=C/c1ccccc1	-57	1	10	-43	8	7
CC(CCc1ccccc1)NC(=O)c1ccccc1 (stereo unspecified)	10	·	·	-19	-2	10
OC[C@H]1CC[C@@H]2O[C@H](CCc3ccc(C#CCc4ccccc4)cc3)[C@H](n3cc(-c4ccccc4)nn3)C[C@@H]2O1	·	-8	18	·	·	·
O=C(Nc1ccccc1)Nc1cccc(Cl)c1	-3	·	·	·	1	3
COc1cc2c(cc1OC)CN1CCc3cc(OC)c(OC)cc3C1C2 (stereo unspecified)	-33	2	·	-1	3	15
CCOC(=O)c1sc(NC(=O)Nc2ccccc2Cl)cc1C	-1	·	-130	15	-7	-53
C[C@H](CO)N1C[C@H](C)[C@@H](CN(C)S(=O)(=O)c2cn(C)cn2)OCCCC[C@H](C)Oc2ccc(NC(=O)c3ccccc3)cc2C1=O	·	-16	3	6	·	·
C[C@H](CO)N1C[C@H](C)[C@@H](CN(C)Cc2ccc(Cl)c(Cl)c2)Oc2ccc(NC(=O)Nc3ccc(F)cc3)cc2CC1=O	·	63*	84*	21	·	·
O=C(O)CNC(=O)C(CS)Cc1ccccc1 (stereo unspecified)	55*	-7	4	-2	16	10
C/C(=N\Nc1cc(C)nc(-c2ccccc2O)n1)c1ccccc1O	80*	-14	-8	3	-19	-15
O=C(Nc1ccc([N+](=O)[O-])cc1)c1nc[nH]c1C(=O)NC1CCCCC1	35	25	11	-22	-51*	39
CN(C)C(=O)c1ccc(-c2ccc([C@@H]3[C@H](C#N)N[C@H]3CO)cc2)cc1	·	0	10	-2	·	·
C=CCn1c(=O)/c(=C/c2cc(OC)c(OC)c(OC)c2)s/c1=C(/C#N)c1nc2ccccc2n1C	5	·	·	·	-50*	-6
O=C(O)/C=C/c1ccc(S(=O)(=O)Nc2ccc(OCc3ccccc3)cc2)cc1	6	-16	-13	3	0	-10
CC(C)NC(=O)N(C)C[C@@H]1Oc2ccc(NC(=O)CCN3CCOCC3)cc2CC(=O)N([C@@H](C)CO)C[C@H]1C	·	-5	-5	-19	·	·
OC[C@@H]1CC[C@@H]2O[C@H](CCc3ccc(C#CCc4ccccc4)cc3)[C@H](n3cc(-c4ccccc4)nn3)C[C@@H]2O1	·	1	62*	·	·	·
O=C(c1cccc(F)c1)N1CCCCN2[C@H](C1)[C@H](c1ccc(-c3ccc(F)cc3)cc1)[C@@H]2CO	·	-7	-4	·	·	·
COc1ccc(-n2nc([N+](=O)[O-])c(=NCCc3ccccc3)n2O)cc1	-6	-10	94*	-22	4	2
Cc1noc(C)c1NC(=O)N[C@@H]1CC[C@@H](CCNC(=O)C2CCCC2)O[C@H]1CO	·	0	4	1	·	·
C[C@H]1CN([C@@H](C)CO)C(=O)c2cc(NS(=O)(=O)c3ccccc3)ccc2O[C@@H]1CN(C)C(=O)Nc1ccc2c(c1)OCO2	·	3	·	0	·	·
SMILES	CF NFkB inh	EWS-Fli block	PAX8 reporter	LGR2 antag	KKLEB cytotox	Shn3 3UTR inh
Cc1cc[n+](CC[n+]2ccc(C)cc2)cc1	-7	-22	4	-8	2	5
Cc1ccnc(N2C(=O)c3cccc4c([N+](=O)[O-])ccc(c34)C2=O)c1	-5	66*	·	-10	-5	47
CC(=O)OCC(=O)[C@@]1(O)CC[C@H]2[C@@H]3CCC4=CC(=O)C=C[C@]4(C)[C@@]3(Cl)[C@@H](Cl)C[C@@]21C	65*	-4	-1	0	26	5
C[C@@H]1CN([C@@H](C)CO)C(=O)c2cccc(NC(=O)CCCCCC(=O)Nc3ccccc3N)c2O[C@H]1CN(C)Cc1ccc(Cl)c(Cl)c1	·	33	52	-5	·	·
CC(=O)N1[C@H](CO)[C@H](c2ccc(-c3cncnc3)cc2)[C@@H]1CN(C)C(=O)C1CC1	·	·	·	15	·	·
C=CCn1c(C)cc(C2=NNC(=NC(C)(C)C)SC2)c1C	-4	60*	13	0	-10	11
O=C(Nc1ccc(F)cc1)N1CCCCN2[C@@H](CO)[C@@H](c3ccc(-c4cccc(F)c4)cc3)[C@@H]2C1	·	72*	106*	-10	·	·
O=C(N/N=C/c1c(O)ccc2ccccc12)Nc1ccccc1	·	4	-33	-16	·	·
CC(C)NC(=O)N(C)C[C@H]1Oc2cc(Br)ccc2S(=O)(=O)N([C@@H](C)CO)C[C@@H]1C	·	-7	·	-10	·	·
C=C(C)C(=O)OC1(C(F)(F)F)Oc2cc(C)ccc2NC1=O (stereo unspecified)	0	·	93*	·	4	43
COc1ccc(NC(=O)Nc2ccc3c(c2)CC(=O)N([C@@H](C)CO)C[C@H](C)[C@@H](CN(C)Cc2ccccc2)O3)cc1	·	16	0	12	·	·
C[C@H](CO)N1C[C@H](C)[C@H](CN(C)Cc2ccc(C(F)(F)F)cc2)OCCCC[C@H](C)Oc2ccc(NC(=O)CCC(F)(F)F)cc2C1=O	·	4	77*	22	·	·
Cn1c(=O)c2cc(NC(=O)Cc3cccc4ccccc34)ccc2n1-c1ccccc1	32	33	22	7	-20	7
O=C(C[C@@H]1CC[C@@H]2[C@H](COC[C@H](O)CN2S(=O)(=O)c2ccccc2)O1)NCCN1CCCCC1	·	1	5	-16	·	·
Oc1ccccc1Nc1nc(NCc2ccccc2)c2ccccc2n1	2	19	49	45	-31	89*
C[C@H]1CN([C@@H](C)CO)C(=O)Cc2cc(NC(=O)Cc3ccccc3)ccc2O[C@@H]1CN(C)S(=O)(=O)c1cccs1	·	4	-12	19	·	·
COc1ccc(NS(=O)(=O)c2cc(NC(=O)c3ccc(=O)[nH]n3)ccc2C)cc1	-11	56*	26	-8	0	7
CC(=O)Oc1cccc(N2C(=O)c3ccccc3C2=O)c1	17	-7	78*	-1	-5	-16
